Only some compounds are listed: those with a hit (about 7.9% of all), similar ones and a draw of the others.
HCV inhibitor – qHTS Assay for Inhibitors of Hepatitis C Virus (HCV) | Huh7.5.1 HCVcc-Cre infection, luciferase reporter, 44 h | Potency, µM (top dose mostly 41.8 µM), usual class: inhibitors | 340,000 tested, 3.4% active; active = well fitted inhibition curve with a large enough effect; inconclusive = small, poorly fitted or top-dose-only effect, or another doubt; inactive = no such curve, though single readings can be large or run the other way
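Reporter virus HCVcc-Cre (~0.5 moi) infects cells exposed to compound; seeding density 1,000 cells/well with 4 h settling beforehand. Luminescence, 15 sec read, taken 44 h post-infection following a 15 min RT substrate incubation.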
HCMV antiviral – qHTS Assay for inhibitors of the human cytomegalovirus (HCMV); HFF cells, HCMV-luciferase reporter, 72 h; stronger effect = lower value; activity change, negative = inhibition, % at 57.5 µM; 410,000 tested, 4.5% active; in the data active = activity change below about -60%; inconclusive = no clear call, values can overlap the other calls; inactive = above about -39%
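HFF cells seeded 16 h at 37C, treated with compounds, infected with luciferase-reporter HCMV at MOI 1 PFU/cell; luciferase read at 72 h post infection, normalized to buffer-only and Salinomycin controls.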
FMDV inh – High Throughput Screening for Foot and Mouth Disease Virus Antivirals | FMDV antiviral cell-based qHTS | Potency, µM (titrated, usually from 57.9 µM), hits mostly inhibitors | 410,000 tested, 1.2% active | AID 1159524, 2015; calls by dose curve; tested in HEK293T cells; also: read-out not given here; nearly all actives have a fitted effect of over 45% in size
Marburg entry inh – qHTS for inhibitors of binding or entry into cells for Marburg Virus | Marburg virus pseudotyped entry inhibition, cell reporter | Potency, µM (top dose mostly 37.8 µM), hits mostly inhibitors | 300,000 tested, 1.8% active; calls by dose curve; tested in HEK293 cells
LASV entry inh – qHTS for Inhibitors of binding or entry into cells for Lassa Virus; Potency, µM (titrated, usually from 37.9 µM), most hits filed as inhibitors; 300,000 tested, 1.2% active; AID 540256, 2011; Lassa virus pseudotype entry inhibition, cell reporter; calls by dose curve; tested in HEK293 cells; also: nearly all actives have a fitted effect of over 50% in size
Each line names hits and unclear results; the compound was inactive in the other large screens; ! = repeats disagree.

COc1cccc(-c2ncc3ccccc3c2COC(=O)c2ccc(F)cc2)c1	HCV inhibitor inconclusive (no result: Marburg entry inh, LASV entry inh)
Cc1c(CN2CCC(CO)(Cc3cccc(C(F)(F)F)c3)CC2)c2ccccc2n1C	HCV inhibitor inconclusive, HCMV antiviral -99, Marburg entry inh inconclusive, LASV entry inh inconclusive
CC(C)Oc1ccc2ccccc2c1CNC[C@H]1O[C@@H](n2cnc(C(N)=O)n2)[C@H](O)[C@@H]1O	HCV inhibitor 5µM (no result: Marburg entry inh, LASV entry inh)
COc1ccc(C(=O)Oc2cc3c4c(c2)C(C)=CC(C)(C)N4C(=O)C3=O)cc1OC	HCV inhibitor inconclusive, FMDV inh inconclusive, Marburg entry inh inconclusive
Fc1ccc2nncc(SCc3ccccc3Cl)c2c1	none
O=C(CCCCCn1c(=S)[nH]c2ccc(N3CCOCC3)cc2c1=O)NC1CCN(Cc2ccccc2)CC1	HCV inhibitor inconclusive, HCMV antiviral inconclusive, FMDV inh inconclusive, Marburg entry inh inconclusive
CCCOCCOC(=O)c1[nH]c2c(c1C)C(=O)CC(c1cc(OC)ccc1OC)C2 (stereo not given)	HCV inhibitor inconclusive, HCMV antiviral -80, FMDV inh inconclusive (no result: Marburg entry inh, LASV entry inh)
CCCC[P+](CCCC)(CCCC)Cc1ccc(NC(=O)[C@@H](Cc2ccc3ccccc3c2)NC(=NC2CCCCC2)NC2CCCCC2)cc1	none (no result: HCV inhibitor, HCMV antiviral, Marburg entry inh, LASV entry inh)
CC1CCC(C(C)C)C(OCC(O)CNC(C)(C)C)C1 (stereo not given)	HCMV antiviral -76 (no result: Marburg entry inh, LASV entry inh)
CCN(CC)CCCOC(=O)C(c1ccccc1)c1ccccc1	HCV inhibitor 0.562µM (no result: Marburg entry inh, LASV entry inh)
COc1ccc(S(=O)(=O)c2cn(C)c3cc(N4CCCC4)c(F)cc3c2=O)cc1	none (no result: HCV inhibitor, Marburg entry inh)
O=C(c1ccnc(-n2cnnn2)c1)N1CCOc2ccc(C(O)CCc3ccccc3)cc2C1 (stereo not given)	none (no result: HCV inhibitor, HCMV antiviral, Marburg entry inh, LASV entry inh)
Cc1ccc(C(=O)Nc2ncc(Cc3ccc(SC(F)F)cc3)s2)cc1	HCV inhibitor 10µM, HCMV antiviral -63.4, LASV entry inh inconclusive
COc1ccc2nc(SCC(C)=O)c(C#N)cc2c1	HCV inhibitor inconclusive, Marburg entry inh inconclusive, LASV entry inh 5.6µM
Cc1ccc(CSC2=Nc3ccccc3C3=NC(CCC(=O)NCCc4ccccc4)C(=O)N23)cc1 (stereo not given)	HCMV antiviral -90, FMDV inh inconclusive, LASV entry inh inconclusive (no result: HCV inhibitor, Marburg entry inh)
NS(=O)(=O)c1ccc(CNC(=S)Nc2ccc(Cl)c(Cl)c2)cc1	HCMV antiviral -74, Marburg entry inh inconclusive
Cc1c(Cl)cccc1NC(=O)CCN1C(=O)C2CC=CCC2C1=O (stereo not given)	none (no result: HCV inhibitor)
COC(=O)c1cc(N/C(N)=N/c2nc(C)cc(C)n2)cc(C(=O)OC)c1	none (no result: HCV inhibitor, Marburg entry inh, LASV entry inh)
CC(C)Nc1nc(Cl)nc(N(C#N)CN2C(=O)c3ccccc3C2=O)n1	HCV inhibitor inconclusive, HCMV antiviral inconclusive, FMDV inh inconclusive, Marburg entry inh 2.5µM, LASV entry inh inconclusive
O=C(c1cc(COc2c(F)cccc2F)on1)N1CCC(c2ccccc2F)C1 (stereo not given)	none
COc1cccc(NC(=O)c2cnn(-c3ccccc3)c2-n2cccc2)c1	HCMV antiviral -63 (no result: HCV inhibitor, Marburg entry inh)
CCC(CC)C(=O)Nc1ccc2nc(SCC(=O)N3CCOCC3)sc2c1	none (no result: HCV inhibitor)
O=C1CCC(C(=O)N2CCC(CO)CC2)CN1Cc1ccc(Cl)cc1 (stereo not given)	none
Cc1cc[n+](C(C)C(=O)c2ccc(-c3ccccc3)cc2)cc1 (stereo not given)	HCV inhibitor inconclusive, HCMV antiviral -102, FMDV inh inconclusive, Marburg entry inh inconclusive, LASV entry inh 10µM
COc1ccc(Cl)cc1NC(=O)CN1CCC(n2nnc3cc(C)ccc32)CC1	HCV inhibitor 5µM, HCMV antiviral inconclusive, FMDV inh inconclusive, Marburg entry inh inconclusive, LASV entry inh inconclusive
COCc1cc(N2CCCCC2)nc(-c2ccccc2)n1	HCV inhibitor 5.6µM, HCMV antiviral inconclusive, Marburg entry inh inconclusive
CCN(Cc1ccccc1)c1ccccc1	none (no result: Marburg entry inh, LASV entry inh)
CCn1c(=O)c2c(nc(SCC(=O)Nc3ccccc3)n2C)n(C)c1=O	none
COc1ccc(Cn2c(C)c(C)c(C#N)c2NC(=O)Nc2cccc(C)c2)cc1	HCMV antiviral -67, Marburg entry inh inconclusive
COc1cc(CNCc2ccccn2)ccc1OCc1ccc(Cl)cc1	Marburg entry inh inconclusive
CCOC(=O)c1c(C)nc2c(C)cccn12	none

Screening results from PubChem BioAssay.
